“And” between values parts separate entries of the source, which are not always exact repeats. Equal entries are not always repeated. Records with an inconclusive call do not appear. A call without a number means that no potency is given here. Some structures have more than one record in an assay (separate samples or runs), and their calls can disagree. The source made the active and inactive calls. Unless noted, calls come from the whole dose curve; as a rule, active = well fitted curve in the direction sought with a large enough effect in the repeat runs; inconclusive = weak or mixed curves; inactive = no such curve, though single readings can be large; an effect the other way counts as inactive or inconclusive.
How the values were obtained:
[1] = target: Progesterone receptor (Homo sapiens) (UniProt P06401); experiment: qHTS assay to identify small molecule antagonists of the progesterone receptor (PR) signaling pathway (AID 1346795; active = well fitted inhibition curve with a large enough effect in the signal ratio in the repeat runs, not every such curve was filed as active; the % refers to the signal ratio)
Sequence of Progesterone receptor (Homo sapiens) (P06401 whole entry, looked up): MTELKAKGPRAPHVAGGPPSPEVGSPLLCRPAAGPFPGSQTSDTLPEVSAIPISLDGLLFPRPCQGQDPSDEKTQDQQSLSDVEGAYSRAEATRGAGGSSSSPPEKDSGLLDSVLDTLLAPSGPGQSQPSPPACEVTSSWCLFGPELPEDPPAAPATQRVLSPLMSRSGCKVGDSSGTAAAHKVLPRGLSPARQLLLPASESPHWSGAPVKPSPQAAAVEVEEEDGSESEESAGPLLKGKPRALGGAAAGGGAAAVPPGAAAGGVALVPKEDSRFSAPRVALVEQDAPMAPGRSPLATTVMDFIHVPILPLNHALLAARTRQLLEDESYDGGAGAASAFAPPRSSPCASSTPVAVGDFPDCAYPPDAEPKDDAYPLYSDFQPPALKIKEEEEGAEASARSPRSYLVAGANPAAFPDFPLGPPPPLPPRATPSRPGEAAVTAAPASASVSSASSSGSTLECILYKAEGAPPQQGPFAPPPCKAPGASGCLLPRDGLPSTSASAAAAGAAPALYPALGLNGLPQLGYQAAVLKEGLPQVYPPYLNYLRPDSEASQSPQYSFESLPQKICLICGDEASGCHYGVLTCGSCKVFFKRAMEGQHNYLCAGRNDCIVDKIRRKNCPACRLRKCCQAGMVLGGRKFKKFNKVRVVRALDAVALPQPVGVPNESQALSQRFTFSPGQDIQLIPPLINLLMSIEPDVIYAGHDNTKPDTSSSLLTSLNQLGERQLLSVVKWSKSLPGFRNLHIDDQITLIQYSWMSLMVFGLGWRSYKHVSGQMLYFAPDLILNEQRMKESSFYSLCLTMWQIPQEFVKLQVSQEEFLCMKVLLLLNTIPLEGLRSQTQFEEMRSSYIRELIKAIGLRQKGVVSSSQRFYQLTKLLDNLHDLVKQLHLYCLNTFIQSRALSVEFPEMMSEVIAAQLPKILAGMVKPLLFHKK
Method in brief: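 Fluorescence intensity measured 2 hr after adding beta-lactamase FRET substrate to PR-UAS-bla HEK293T cells that had been co-treated 16 hr with compound and 1 nM R5020 (final concentration) in 2% charcoal-stripped FBS.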

[2] = qHTS assay to identify small molecule antagonists of the progesterone receptor (PR) signaling pathway - cell viability counter screen (AID 1346798); note: nearly all actives have a fitted effect of over 50% in size; note: potency is the fitted concentration of half-maximal effect
Method in brief: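 CellTiter-Glo luminescence; PR-UAS-bla HEK293T, 3,000 cells/well; compound + R5020, 16 hr, 37C/5% CO2; 30 min RT before read.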

[3] = qHTS assay to identify small molecule agonists of the TGF-beta/Smad signaling pathway - cell viability counter screen (AID 1346829); note: nearly all actives have a fitted effect of over 45% in size; note: potency is the fitted concentration of half-maximal effect
Method in brief: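 Cytotoxicity counter screen: CellTiter-Glo luminescence (30 min, room temperature) measured in the SBE-bla HEK 293T reporter wells after 5 hr compound treatment at 37 C and the 2 hr substrate step.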

[4] = qHTS assay to identify small molecule agonists of the TGF-beta/Smad signaling pathway (AID 1346859; active = well fitted activation curve with a large enough effect in the signal ratio in the repeat runs, not every such curve was filed as active; the % refers to the signal ratio; note: series mostly up to about 77 µM)
Method in brief: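 After overnight seeding, SBE-bla HEK 293T cells are dosed with compounds in DMSO and kept 5 hr at 37 C, 5% CO2. LiveBLAzer-type FRET substrate is then applied for 2 hr at room temperature.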

[5] = target: Thyrotropin-releasing hormone receptor (Homo sapiens) (UniProt P34981); experiment: qHTS assay to identify small molecule antagonists of the thyrotropin-releasing hormone receptor (TRHR) signaling pathway (AID 1346877; active = well fitted inhibition curve with a large enough effect in the repeat runs, not every such curve was filed as active; note: series mostly up to about 51 µM)
Sequence of Thyrotropin-releasing hormone receptor (Homo sapiens) (P34981 whole entry, looked up): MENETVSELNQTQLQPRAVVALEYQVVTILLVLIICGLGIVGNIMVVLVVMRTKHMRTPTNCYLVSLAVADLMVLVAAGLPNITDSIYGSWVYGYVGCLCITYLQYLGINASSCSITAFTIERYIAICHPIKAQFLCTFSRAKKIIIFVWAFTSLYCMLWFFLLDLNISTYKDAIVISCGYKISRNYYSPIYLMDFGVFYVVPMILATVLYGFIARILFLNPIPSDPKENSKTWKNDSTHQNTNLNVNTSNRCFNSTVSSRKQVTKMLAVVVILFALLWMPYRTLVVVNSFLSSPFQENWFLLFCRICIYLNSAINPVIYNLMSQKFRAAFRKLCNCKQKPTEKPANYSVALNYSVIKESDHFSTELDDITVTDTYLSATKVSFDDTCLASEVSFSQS
Method in brief: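 TRHR-expressing HEK293 cells were seeded, cultured 18 h at 37 °C, then loaded with calcium dye for 2 h. Compounds were pre-incubated 5 min at room temperature before 1 nM TRH (final) was added, and kinetic fluorescence was recorded for 3 min.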

[6] = target: Thyrotropin-releasing hormone receptor (Homo sapiens) (UniProt P34981); experiment: qHTS assay to identify small molecule agonists of the thyrotropin-releasing hormone receptor (TRHR) signaling pathway (AID 1346891; calls by dose curve; note: series mostly up to about 58 µM)
Method in brief: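 Compounds were tested as agonists at 15 concentrations, in triplicate, on TRHR-Hek293 cells; calcium-sensitive dye fluorescence was recorded for 3 min following addition.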

[7] = Human pregnane X receptor (PXR) small molecule agonists, qHTS cell viability counter screen (AID 1346977); note: nearly all actives have a fitted effect of over 50% in size; note: potency is the fitted concentration of half-maximal effect
Method in brief: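 Viability counter screen: CellTiter-Fluor signal in PXR-Luc HepG2 cells, 24hr compound exposure, 37C, 5% CO2.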

[8] = Caspase-3/7 induction in CHO-K1 cells by small molecules, qHTS cell viability counter screen (AID 1346979); note: nearly all actives have a fitted effect of over 35% in size; note: potency is the fitted concentration of half-maximal effect
Method in brief: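 Viability readout by fluorescence (CellTiter-Fluor) on wild-type CHO-K1 cells exposed for 16hr at 37C and 5% CO2 to compounds delivered in DMSO; reagent incubated 1hr before reading.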

[9] = Caspase-3/7 induction in CHO-K1 cells by small molecules, qHTS assay (AID 1346980); note: nearly all actives have a fitted effect of over 15% in size
Method in brief: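 Wild-type CHO-K1 cells exposed to compounds for 17hr at 37 C, 5% CO2. Caspase-3/7 activity then measured by Caspase-Glo 3/7 luminescence after 30min at room temperature.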

[10] = Caspase-3/7 induction in HepG2 cells by small molecules, qHTS cell viability counter screen (AID 1346981); note: nearly all actives have a fitted effect of over 30% in size; note: potency is the fitted concentration of half-maximal effect
Method in brief: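 Wild-type HepG2 cells (2,000/well) were allowed to settle for 5 hr at 37 C, 5% CO2, then dosed with compounds in DMSO by pin transfer. After 16 hr at 37 C, CellTiter-Fluor was added and fluorescence read 1 hr later.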

[11] = target: Nuclear receptor subfamily 1 group I member 2 (Rattus norvegicus) (UniProt Q9R1A7); experiment: Rat pregnane X receptor (rPXR) activation by small molecules, qHTS assay (AID 1346983); conditions: rPXR luciferase reporter cells, One-Glo luminescence, 24 h; stronger effect = higher value; note: nearly all actives have a fitted effect of over 20% in size
Sequence of Nuclear receptor subfamily 1 group I member 2 (Rattus norvegicus) (Q9R1A7 whole entry, looked up): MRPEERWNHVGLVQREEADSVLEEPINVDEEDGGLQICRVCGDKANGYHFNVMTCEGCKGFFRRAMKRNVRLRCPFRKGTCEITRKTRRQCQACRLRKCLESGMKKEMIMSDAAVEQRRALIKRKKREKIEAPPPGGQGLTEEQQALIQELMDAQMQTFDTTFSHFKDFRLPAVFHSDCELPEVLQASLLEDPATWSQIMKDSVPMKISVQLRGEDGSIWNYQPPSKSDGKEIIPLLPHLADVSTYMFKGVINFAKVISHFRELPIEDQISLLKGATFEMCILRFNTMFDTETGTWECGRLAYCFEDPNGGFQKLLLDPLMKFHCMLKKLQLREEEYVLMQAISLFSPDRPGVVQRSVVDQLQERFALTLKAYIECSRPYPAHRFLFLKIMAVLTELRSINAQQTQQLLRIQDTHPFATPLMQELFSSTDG
Method in brief: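 Cell-based rPXR activation assay: rPXR cells, 2,000 per well, rested 5hr at 37 C, then exposed to compounds in DMSO for 24 hr at 37 C. Luciferase activity read by One-Glo luminescence after 30 min at room temperature.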

[12] = target: Nuclear receptor subfamily 1 group I member 2 (Homo sapiens) (UniProt O75469); experiment: CYP3A4 induction through human pregnane X receptor (PXR) by small molecules, qHTS assay (AID 1346984); note: nearly all actives have a fitted effect of over 40% in size
Sequence of Nuclear receptor subfamily 1 group I member 2 (Homo sapiens) (O75469 whole entry, looked up): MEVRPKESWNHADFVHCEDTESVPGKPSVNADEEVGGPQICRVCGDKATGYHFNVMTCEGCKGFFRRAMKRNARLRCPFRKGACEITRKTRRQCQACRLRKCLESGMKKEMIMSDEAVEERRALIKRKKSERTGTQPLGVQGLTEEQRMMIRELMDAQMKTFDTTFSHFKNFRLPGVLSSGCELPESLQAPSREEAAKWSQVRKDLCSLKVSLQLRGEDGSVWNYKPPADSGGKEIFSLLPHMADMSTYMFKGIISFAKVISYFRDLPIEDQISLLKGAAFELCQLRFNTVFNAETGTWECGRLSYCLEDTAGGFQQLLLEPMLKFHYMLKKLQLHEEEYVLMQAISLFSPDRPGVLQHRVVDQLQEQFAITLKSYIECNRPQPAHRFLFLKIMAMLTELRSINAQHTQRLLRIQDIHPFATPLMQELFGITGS
Method in brief: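 DPX-2 cells (HepG2 co-transfected with PXR and CYP3A4 promoter-luciferase) treated with compounds 24 h at 37C; luciferin-IPA CYP3A4 substrate 3uM final added for 3 h, then One-Glo; luminescence read. qHTS format.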

[13] = target: Nuclear receptor subfamily 1 group I member 2 (Homo sapiens) (UniProt O75469); experiment: Human pregnane X receptor (PXR) activation by small molecules, qHTS assay (AID 1346985); note: nearly all actives have a fitted effect of over 40% in size
Method in brief: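 DPX-2 cells (HepG2 co-transfected with a PXR response element and a CYP3A4-promoter luciferase construct) were seeded at 2,000 per well, rested 5 hr at 37C, then exposed to DMSO-dissolved compounds for 24 hr. Activation was read as luciferase luminescence.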

[14] = target: Acetylcholinesterase (Homo sapiens) (UniProt P22303); experiment: Acetylcholinesterase (AChE) small molecule antagonists: colormetric cell-based qHTS assay (AID 1347395; calls by dose curve; note: nearly all actives have a fitted effect of over 30% in size; note: potency is the fitted concentration of half-maximal effect)
Sequence of Acetylcholinesterase (Homo sapiens) (P22303 whole entry, looked up): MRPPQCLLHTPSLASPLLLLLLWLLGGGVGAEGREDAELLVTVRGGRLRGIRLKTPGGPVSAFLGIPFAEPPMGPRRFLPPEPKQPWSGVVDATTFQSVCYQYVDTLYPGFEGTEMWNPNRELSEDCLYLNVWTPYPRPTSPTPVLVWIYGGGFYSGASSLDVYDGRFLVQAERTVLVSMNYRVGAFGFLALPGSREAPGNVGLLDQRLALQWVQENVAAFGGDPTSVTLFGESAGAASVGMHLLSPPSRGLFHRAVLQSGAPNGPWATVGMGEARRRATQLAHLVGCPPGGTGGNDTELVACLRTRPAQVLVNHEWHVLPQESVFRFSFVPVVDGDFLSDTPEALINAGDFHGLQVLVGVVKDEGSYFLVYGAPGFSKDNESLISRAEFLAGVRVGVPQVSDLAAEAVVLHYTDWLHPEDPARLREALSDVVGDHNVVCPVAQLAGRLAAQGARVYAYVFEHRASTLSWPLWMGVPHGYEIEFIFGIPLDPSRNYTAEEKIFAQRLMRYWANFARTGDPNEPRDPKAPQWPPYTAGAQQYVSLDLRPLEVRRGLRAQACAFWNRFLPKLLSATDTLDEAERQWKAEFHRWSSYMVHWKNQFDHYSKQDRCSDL
Method in brief: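 Homogeneous whole-cell format. SH-SY5Y cells seeded overnight, dosed with compound (30 min, 37 C, 5% CO2), then given DTNB/acetylthiocholine cocktail for 90 min at 37 C; colorimetric signal.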

[15] = target: Acetylcholinesterase (Homo sapiens) (UniProt P22303); experiment: Acetylcholinesterase (AChE) small molecule antagonists: enzyme-based qHTS assay (AID 1347397; calls by dose curve; note: nearly all actives have a fitted effect of over 55% in size; note: potency is the fitted concentration of half-maximal effect); conditions: Potency: AChE enzyme activity inhibition; outcome: AChE enzyme activity inhibition
Method in brief: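 Recombinant human AChE (50 mU/mL) preincubated with compound 30 min at room temperature; acetylthiocholine plus DTNB then added, and thiocholine formation read colorimetrically after 10 min at room temperature. DMSO served as vehicle control.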

[16] = Caspase-3/7 induction in HepG2 cells by small molecules, qHTS assay (AID 1346978); note: nearly all actives have a fitted effect of over 15% in size
Method in brief: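 Wild-type HepG2 cells, 2,000/well, settled 5 hr at 37 C and 5% CO2, then compound-treated for 17 hr; caspase-3/7 activity read by luminescent Caspase-Glo 3/7 after 30 min at room temperature.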

[17] = target: Nuclear receptor subfamily 1 group I member 2 (Homo sapiens) (UniProt O75469); experiment: Human pregnane X receptor (PXR) small molecule agonists, qHTS assay (AID 1346982); note: nearly all actives have a fitted effect of over 35% in size; note: potency is the fitted concentration of half-maximal effect
Method in brief: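 PXR-Luc HepG2 cells (CYP3A4 promoter-driven luciferase) were seeded in medium with 5% charcoal-stripped FBS, left 5 hr at 37 C, then exposed to compounds in DMSO for 24 hr. Luminescence was read after ONE-Glo addition.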

[18] = target: Acetylcholinesterase (Homo sapiens) (UniProt P22303); experiment: Acetylcholinesterase (AChE) small molecule antagonists: fluorescence cell-based qHTS assay (AID 1347398; calls by dose curve; note: nearly all actives have a fitted effect of over 50% in size; note: potency is the fitted concentration of half-maximal effect); conditions: Potency: AChE activity; outcome: AChE activity
Method in brief: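 SH-SY5Y cells (2000/well), attached overnight, incubated with compound 30 min at 37 C. Acetylthiocholine plus Thiolite Green then added for 40 min at room temperature. Thiocholine fluorescence (Ex/Em 490/520 nm) reports cellular AChE activity.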

[19] = qHTS assay to identify small molecule agonists of the progesterone receptor (PR) signaling pathway - cell viability counter screen (AID 1346799; calls by dose curve; note: nearly all actives have a fitted effect of over 45% in size; note: potency is the fitted concentration of half-maximal effect)
Method in brief: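 In parallel with the beta-lactamase readout, cytotoxicity toward PR-UAS-bla HEK293T cells was measured by CellTiter-Glo luminescence following 16 hr compound incubation in 2% charcoal-stripped FBS medium.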

[20] = qHTS assay to identify small molecule antagonists of the TGF-beta/Smad signaling pathway - cell viability counter screen (AID 1346824); note: nearly all actives have a fitted effect of over 50% in size; note: potency is the fitted concentration of half-maximal effect
Method in brief: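 SBE-bla HEK 293T cells, incubated overnight, then compound plus 0.25 ng/mL TGF-beta1 (stock added) for 5 hr at 37 C. Viability was read in the same wells by CellTiter-Glo luminescence after 30 min at room temperature.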

SMILES | Potency [1] | Potency [2] | Potency [3] | outcome [4] | Potency [5] | outcome [6] | Potency [7] | Potency [8] | Potency [9] | Potency [10] | max activation [11] | outcome [12] | Potency [13] | Potency [14] | Potency [15] | Potency [16] | Potency [17] | Potency [18] | Potency [19] | Potency [20]
C[N+]1(CCC(C(N)=O)(c2ccccc2)c2ccccc2)CCCCC1 | inactive | inactive | inactive | inactive | inactive | inactive | inactive | inactive | inactive | inactive | -4.99% (inactive) | inactive | inactive | inactive | inactive |  |  |  |  | 
O=C1c2ccccc2C(=O)N1SC(Cl)(Cl)Cl | inactive | inactive | inactive | inactive |  | inactive | 39.8 µM (active) and 17.2 µM (active) | 4.27 µM (active) and 5.45 µM (active) | inactive | 24.3 µM (active) |  |  |  | inactive | inactive | inactive | 6.03 µM (active) | inactive |  | 
CC1(C)CC(=O)CC(C)(C)N1[O] |  | inactive | inactive | inactive | inactive | inactive | inactive | inactive | inactive | inactive |  |  |  | inactive | inactive | inactive | inactive | inactive | inactive | inactive
O=C(NCNC(=O)NC1C(=O)NC(=O)N1CO)NC1C(=O)NC(=O)N1CO (centres undefined) | inactive |  | inactive | inactive |  | inactive |  | inactive | inactive | inactive |  |  |  |  |  |  |  |  |  | inactive
NC(=S)c1c(Cl)cccc1Cl |  | inactive | inactive | inactive |  |  | inactive | inactive |  | inactive |  |  |  | inactive | inactive |  |  | inactive | inactive | inactive
ClCc1ccccc1Cl |  | inactive | inactive | inactive |  |  | inactive | inactive | inactive | inactive |  |  |  | inactive | inactive | inactive | inactive | inactive | inactive | inactive
CCCCCCCCCCCCN(C)C |  | inactive | inactive | inactive | inactive | inactive | inactive | inactive | inactive | inactive |  |  |  | inactive | inactive | inactive | inactive | inactive | inactive | inactive
CC(C)c1ccc(OP(=O)(Oc2ccc(C(C)C)cc2)Oc2ccc(C(C)C)cc2)cc1 |  | 30.6 µM (active) | inactive | inactive | inactive | inactive | inactive | inactive | inactive | inactive |  |  |  | 35.8 µM (active) and 31.7 µM (active) | 28.5 µM (active) and 28.3 µM (active) | inactive | 4.36 µM (active) and 5.45 µM (active) and 10.9 µM (active) |  | inactive and 30.6 µM (active) | inactive
COP(=O)(OC)OC(Br)C(Cl)(Cl)Br (centres undefined) | inactive | inactive | inactive | inactive | inactive | inactive | inactive | 61.2 µM (active) | inactive | inactive |  |  |  |  |  |  | 61.2 µM (active) | inactive |  | 
CCCCCCCCCCCCCCCl | inactive | inactive | inactive | inactive |  | inactive | inactive | inactive | inactive | inactive |  |  |  | inactive | inactive | inactive |  |  |  | 
O=C(NC(=O)c1cc(F)c(F)cc1Cl)Nc1cc(F)ccc1N1CCC(C(=O)O)CC1 | inactive |  | inactive | inactive | inactive | inactive | inactive | inactive |  | inactive |  |  |  | inactive | inactive | inactive | inactive | inactive |  | inactive
CCCCCCCCCCCC[N+](C)(C)CCOc1ccccc1 |  | 54.5 µM (active) and 13.3 µM (active) | 55 µM (active) and 26.8 µM (active) |  | inactive | inactive | 61.1 µM (active) | 43.3 µM (active) | inactive | 61.1 µM (active) | -6.32% (inactive) |  |  | inactive | 63.3 µM (active) |  |  | 35.6 µM (active) | 24.3 µM (active) and 23.7 µM (active) | 43.7 µM (active)
C=CCOCC1CO1 (centres undefined) | inactive |  | inactive | inactive | inactive | inactive | inactive | inactive | inactive | inactive |  |  |  | inactive | inactive | inactive | inactive | inactive | inactive | inactive
c1ccc2c(c1)-c1cccc3cccc-2c13 |  | inactive | inactive | inactive |  |  | inactive | inactive | inactive | inactive |  |  |  |  |  |  |  |  | inactive | inactive
OCCCl | inactive |  | inactive | inactive |  |  | inactive | inactive | inactive |  |  |  |  | inactive | inactive | inactive |  | inactive | inactive | inactive
C[C@H]1[C@@H]2Cc3ccc(O)cc3[C@@]1(C)CCN2C | inactive |  | inactive | inactive |  | inactive |  | inactive | inactive |  |  |  |  | 15.2 µM (active) | 33.9 µM (active) | inactive |  | 2.14 µM (active) |  | inactive
CN(C)c1ccc(N=O)cc1 |  | 38.7 µM (active) and 48.6 µM (active) | inactive | inactive | inactive | inactive | 44.7 µM (active) and 27.3 µM (active) | 7.72 µM (active) and 8.63 µM (active) |  | 54.6 µM (active) and 61.1 µM (active) |  |  |  | inactive | inactive | inactive | 21.8 µM (active) and 9.69 µM (active) | inactive | inactive | inactive

From PubChem BioAssay (Tox21)
